# In PubChem BioAssay AID485344 (National Center for Advancing Translational Sciences (NCATS), 2010):
# The campaign covered roughly 340,000 compounds. About 6,900 (2%) were called active. The sample as a whole holds a higher share of actives than the screen did. A number with no mark means an inactive call. Rule as the data show it: active = inhibition above about 30%; inactive = below that, where a call was filed.
# Target: D(2) dopamine receptor (Homo sapiens) (UniProt P14416)
# Experiment: HTS Assay for Allosteric Antagonists of the Human D2 Dopamine Receptor: Primary Screen for Antagonists; also: 0% is about no effect
# Settings: HEK293 TREx D2 cells, calcium flux, dopamine EC80; at 10 µM; stronger effect = higher value
# From the text: NIH Chemical Genomics Center [NCGC] NIH Molecular Libraries Probe Centers Network [MLPCN] MLPCN Grant: NS064831-01 Assay Submitter (PI): David Sibley Dopamine receptors (DARs) are involved in the etiology and/or therapy of a number of neuropsychiatric and endocrine disorders. For instance, all receptor-based antiparkinsonian drugs work via stimulating the D2 DAR subtype whereas all FDA-approved antipsychotic agents are antagonists of this receptor. […] There are three different types of allosteric modulators that we are seeking, two of which will stimulate or augment receptor signaling, allosteric agonists and potentiators, while the third, allosteric antagonists, will attenuate receptor signaling. The present primary screening assay measures compound antagonism after an EC80 addition of dopamine by tracking calcium flux in a […], inducible Hek293 Trex D2 cell line.
# Freshly passaged cells are plated in 1536 well black, clear bottom plates at a density of 4000 cells/well in 3 ul of complete media containing 1x tetracycline inducer. After an overnight incubation at 30 C in 5% CO2, cells are loaded with 2 ul of the no wash Calcium Assay Kit (ABD Bioquest) and incubated at room temperature for 30 to 90 minutes. Agonist read: A 10 cycle (1 second/cycle) baseline measurement is taken and then the FDSS online 1536 pintool delivers 23 nl of compound library (as well as dopamine controls) to the plate. The plate is measured for kinetically at 1 cycle/sec for 180 seconds. Following the 180 second read, 1 ul of an EC80 (negative modulation assay) is delivered by an onboard pipette head. Measurements are taken kinetically for an additional 180 seconds.
# Sequence of D(2) dopamine receptor (Homo sapiens) (P14416 whole entry, looked up): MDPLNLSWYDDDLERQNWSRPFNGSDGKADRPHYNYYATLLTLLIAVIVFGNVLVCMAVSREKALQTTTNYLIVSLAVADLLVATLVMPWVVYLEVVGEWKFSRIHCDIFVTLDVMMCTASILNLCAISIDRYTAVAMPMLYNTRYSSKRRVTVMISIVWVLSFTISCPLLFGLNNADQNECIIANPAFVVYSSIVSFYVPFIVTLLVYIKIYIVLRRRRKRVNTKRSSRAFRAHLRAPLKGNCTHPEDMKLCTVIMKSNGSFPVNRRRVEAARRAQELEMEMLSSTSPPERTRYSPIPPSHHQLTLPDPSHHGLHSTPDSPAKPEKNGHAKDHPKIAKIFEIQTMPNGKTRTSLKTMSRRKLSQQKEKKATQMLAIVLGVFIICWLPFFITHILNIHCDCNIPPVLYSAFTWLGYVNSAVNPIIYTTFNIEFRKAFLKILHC
row,Compound,inhibition
1,CCN(CC(=O)Nc1ccc(OC)cc1)C(=O)c1ccc(Cl)c(S(=O)(=O)N2CCCC2)c1,-15.2%
2,COc1ccc(Cn2c(=S)[nH]c3cc(C(=O)NCCCN4CCOCC4)ccc3c2=O)cc1,35.6% (active)
3,CCOc1ccc(C(C)NC(=O)CN2C(=O)NC3(CCCCC3)C2=O)cc1OCC (stereo not given),-2.35%
4,CC(C)CN(C(=O)CSc1ncnc2sccc12)C1CCS(=O)(=O)C1 (stereo not given),6.11%
5,CC1(NC(=O)CCS(=O)(=O)c2ccc(Cl)cc2)CCS(=O)(=O)C1 (stereo not given),9.74%
6,CC(=O)c1ccccc1NC(=O)C1CC(=O)N(c2ccc3c(c2)OCCO3)C1 (stereo not given),-6.21%
7,COc1ccc(CN2CCCC(N3CCc4ccccc4C3)C2)c(O)c1 (stereo not given),-20%
8,CC(=O)Oc1ccccc1C(=O)Nc1ncc([N+](=O)[O-])s1,35% (active)
9,COc1ccccc1N1CCN(C(=O)c2cc3c(-c4ccc(Cl)cc4)nn(C)c3s2)CC1,31% (active)
10,CCN(C(=O)CSc1nc2ccccc2n1CC)C1CCS(=O)(=O)C1 (stereo not given),8.24%
11,COc1ccccc1N1CCN(CC(=O)Nc2ccnn2C2CCCC2)CC1,14.3%
12,Cc1ccc(NC(=O)C(C)Sc2nnc(C3CC3)n2C2CC2)cc1S(=O)(=O)N1CCOCC1 (stereo not given),10%
13,O=C(Nc1cccc(C(F)(F)F)c1)c1ccc(N2CCNCC2)c([N+](=O)[O-])c1,8.47%
14,CCOC(=O)COc1cc(O)c2c(=O)cc(-c3ccccc3)oc2c1,3.55%
15,CN1CCN(S(=O)(=O)c2cccc(C(=O)Nc3sccc3C#N)c2)CC1,0.535%
16,CCNC(=O)N1CCN(S(=O)(=O)c2ccc3c(c2)OCCCO3)CC1,11.7%
17,Cc1ccc(NC(=O)COc2coc(CN3CCc4ccccc4C3)cc2=O)cc1Cl,-2.55%
18,CC(C)c1ccc(OCC(O)Cn2cnc3ccccc32)cc1 (stereo not given),5.76%
19,O=C(c1ccco1)N1CCN(CCOc2ccccc2)CC1,61.7% (active)
20,C/C=C/c1ccc(OCCCCN2CCC(C)CC2)c(OC)c1,45.6% (active)
21,CC(C)NC(=O)NC(=O)CSc1nnc(-c2ccccc2F)n1N,26%
22,CN1CCN(CCCCOc2cccc3ccccc23)CC1,15.6%
23,CCn1c(COc2ccccc2)nnc1SCC(=O)NCc1ccco1,-10.2%

row,Compound,inhibition
1,O=C(CSc1ccccc1)Nc1cc(Cl)ccc1Oc1ccccc1,41.8% (active)
2,O=C(CN1CCCSc2ccccc21)N1CCN(S(=O)(=O)c2ccccc2)CC1,3.3%
3,CCc1nnc(NC(=O)c2ccc(S(=O)(=O)NC3CCCCC3)cc2)s1,-18.8%
4,Cn1c(N)c(C(=O)COC(=O)COc2ccc(Cl)cc2)c(=O)n(C)c1=O,20.2%
5,Cc1cc(C(=O)COc2ccc(Br)cc2F)c(C)n1C1CC1,-10.6%
6,O=C(Nc1cccc(-c2cscn2)c1)C1CCN(Cc2ccsc2)CC1,48.1% (active)
7,COc1cc(/C=N/NC(=O)Cc2ccccc2)cc(OC)c1OC,1.38%
8,COc1ccc(C2CC(=O)Oc3ccc(C(C)(C)C)cc32)cc1 (stereo not given),40.2% (active)
9,CCOC(=O)Nc1ccc(NC(=O)OCC)cc1,38.8% (active)
10,CC(NC(=O)CN(C)S(=O)(=O)c1ccc(F)cc1)C1CC2CCC1C2 (stereo not given),2.6%
11,Cc1ccc(CN2CCN(/N=C/c3cccnc3)CC2)c(C)c1,-10.4%
12,CCC(=O)Nc1ccc2c(c1)nc(CCN1CCN(c3ccccn3)CC1)n2C,57% (active)
13,CC(C)CCN1CCN(Cc2ccc(C(F)(F)F)cc2)CC1CCO (stereo not given),14.1%
14,CCCCN1C(=O)C(=O)N(CC(=O)Nc2cccc(C(C)=O)c2)C1=O,2.29%
15,O=C(CSCc1ccc(Cl)cc1)N1CCN(Cc2ccc3c(c2)OCO3)CC1,15.1%
16,COc1ccccc1NC(=O)CN(c1ccccc1OC)S(=O)(=O)c1ccccc1,-0.319%
17,CC1CCN(c2nc3c(c(=O)[nH]c(=O)n3C)n2CCCc2ccccc2)CC1,-0.868%
18,Cc1ccc(S(=O)(=O)N2[C@@H](c3ccccc3F)C(C(=O)O)=CC[C@H]2c2ccc(Cl)cc2)cc1,16%
19,Cc1ccc2nc(NC(=O)CSc3nc(=O)n(CCCN(C)C)c4c3CCC4)sc2c1,7.56%
20,Cc1cc(C(=O)Nc2nnc(C3CC3)s2)c(C)s1,3.85%
21,CC(C)COc1ccc(C(=O)OCC(=O)NCCC2=CCCCC2)cc1,5.26%
22,COCCNC(=O)C1CCN(C(=O)C2CC(=O)N(c3ccc(C)cc3)C2)CC1 (stereo not given),30% (active)
23,O=C(C1CC(=O)N(C2CCCC2)C1)N1CCN(c2cccc(C(F)(F)F)c2)CC1 (stereo not given),11.8%

row,Compound,inhibition
1,Fc1cccc(Cl)c1CSc1ccc(-c2ccco2)nn1,-10.9%
2,Cc1cccc(NC(=O)CCN2CC(C)CC(C)C2)c1 (stereo not given),4.5%
3,CCCCN(CC(=O)Nc1cccc(S(=O)(=O)N2CCCC2)c1)Cc1nc2ccccc2c(=O)[nH]1,-6.94%
4,CCN(C(=O)COC(=O)/C=C/c1nc2ccccc2s1)C1CCS(=O)(=O)C1 (stereo not given),31.7% (active)
5,Cc1nn(Cc2ccccc2)c(C)c1C(=O)N1CCN(CC(=O)Nc2ccccc2Cl)CC1,0.422%
6,CCOc1ccccc1C(=O)NC1CC2CCCC(C1)N2Cc1ccccc1 (stereo not given),92.5% (active)
7,O=C(CN1CCN(c2cccc(Cl)c2)CC1)Nc1ccc(S(=O)(=O)N2CCOCC2)cc1,30.5% (active)
8,O=C(CN1C(=O)COc2ccccc21)NCCN1CCc2ccccc2C1,9.13%
9,CCN(CC(=O)Nc1ccc(OC)cc1)C(=O)CSCc1ccc(C)cc1,7.06%
10,CCCCOCCCNC(=O)c1ccccc1OCC,-16%
11,COc1ccc(NC(=O)N2CCC(Cc3ccccc3)CC2)cc1,3.66%
12,Cc1ccnc(NS(=O)(=O)c2ccc(NC(=O)c3ccc(S(=O)(=O)N4CCOCC4)cc3)cc2)n1,-5.53%
13,Cc1ccccc1NC(=O)COc1cccc2c1CCNC2=O,-0.505%
14,CCOc1cc(/C=C/C(=O)OCC(=O)NCCN2C(=O)CSC2=O)ccc1OCC(C)C,2.85%
15,COc1ccccc1C(=O)COC(=O)CSCC(=O)Nc1cc(C)on1,14.3%
16,Cc1ccc(NC(=O)Nc2cccc(C(F)(F)F)c2)nc1,-7.91%
17,CCOc1ccccc1OCCCNCc1ccccc1,50% (active)
18,COc1ccc(OC)c(CN2CCN(C(=O)CNC(=O)c3cc(C)cc(C)c3)CC2)c1,-4.53%
19,C[C@H](OC(=O)n1ccnc1)[C@@H]1O[C@@]2(C)CCC[C@@H]1O2,-7.72%
20,Cc1ccc2nnn(Cc3cccc(C(C)(C)C)c3O)c2c1,6.04%
21,Cc1ccc(S(=O)(=O)N2CCCCC2)cc1C(=O)N(C)CC(=O)Nc1cccc(F)c1,31.6% (active)
22,O=C(CN1CCC(O)(c2ccccc2)CC1)Nc1ccc2c(c1)OCCO2,94.9% (active)
23,CCc1ccccc1NC(=O)CN(C)C(=O)c1cc(C2CC2)nn1-c1ccccc1,2.39%

row,Compound,inhibition
1,CC(OC(=O)c1cc2ccccc2o1)C(=O)Nc1ccc(N2CCOCC2)cc1 (stereo not given),8.62%
2,O=C(NNC(=O)c1cc(S(=O)(=O)N2CCCCC2)ccc1Cl)c1ccccc1O,9.25%
3,CCCCN(C(=O)C(CCSC)N1C(=O)c2ccccc2C1=O)c1c(N)n(CCC)c(=O)[nH]c1=O (stereo not given),-4.67%
4,CCN(C(=O)COC(=O)C1CCN(S(=O)(=O)c2ccc(C)c(C)c2)CC1)C1CCS(=O)(=O)C1 (stereo not given),10.6%
5,Clc1nc(NC2CCCC2)nc(N2CCOCC2)n1,-9.32%
6,CCOC(=O)c1sc2nc(CSc3ccccc3)[nH]c(=O)c2c1C,20.4%
7,Cc1ccc(S(=O)(=O)N2CCCCC2)cc1C(=O)N1CCN(CCO)CC1,-6.17%
8,COc1ccc(N(CCC(=O)NCCc2ccccc2)S(=O)(=O)c2ccc(C)cc2C)cc1,-18.2%
9,Cc1ccc(N2CC(C(=O)NCCS(=O)(=O)N3CCN(c4ccccc4)CC3)CC2=O)cc1 (stereo not given),8.52%
10,CC(C)Oc1ccc(S(=O)(=O)N2CCOCC2)cc1NC(=O)C1CCCC1,-5.29%
11,N[C@@H](Cc1ccccc1)C(=O)N1CCOCC1,-3.78%
12,COc1ccc(C2CC(=O)NC(=O)C2)cc1,-28.9%
13,CC(=O)c1ccc(N2CCN(C(=O)c3ccc(Cl)c(S(=O)(=O)NC4CC4)c3)CC2)c(F)c1,8.05%
14,Cc1c(C(=O)NC2CCCCC2)oc2ccccc12,15.1%
15,S=C(Nc1cccc(Cl)c1)Nc1ccc2c(c1)OCCO2,3.88%
16,CCN1CCN(C(c2cccnc2)c2cc(Cl)c3cccnc3c2O)CC1 (stereo not given),2.31%
17,CC1CCCN(CCOCCOc2ccccc2-c2ccccc2)C1 (stereo not given),80.4% (active)
18,CCN(CC(=O)Nc1c(F)cccc1F)C(=O)c1ccc(Sc2nncn2C)c([N+](=O)[O-])c1,-7.81%
19,CC(=O)c1ccc(S(=O)(=O)Nc2ccc(-c3ccc4nncn4n3)cc2)cc1,12.5%
20,C/C(=N\NC(=S)NCc1ccccc1)C1CCCCC1,-10.6%
21,Cc1noc(C)c1S(=O)(=O)N(CC(=O)NCc1ccc(Cl)cc1)c1ccc2c(c1)OCO2,1.26%
